The target of test [1] is guinea pig Sigma Receptor, Non-selective Binding, SIGMAR1 (gene 100135589) (UniProt Q60492). Description: NVS_OR_gSIGMA_NonSelective: NovaScreen (NVS) Nuclear Receptor Binding Assay for guinea pig Sigma Receptor, Non-selective Binding (AID 2283367). The method, boiled down: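 Radioligand displacement on guinea pig brain membranes, read by filter-based scintillation counting 1 h after dosing. Loss of signal versus DMSO; initial duplicate single-point screen at 25 uM, actives followed in concentration series.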

For test [2], the target named is Peroxisome proliferator-activated receptor gamma (Homo sapiens) (UniProt P37231). Description: NVS_NR_hPPARg: NovaScreen (NVS) Nuclear Receptor Binding Assay for human Peroxisome Proliferator-activated Receptor gamma (PPARg) (AID 2283370). The method, boiled down: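 Fluorescence polarization measures competitive binding to extracted PPARg in a cell-free format. Reading is taken at 2 h; activity is signal loss relative to DMSO. Screening at 25 uM in duplicate preceded confirmatory dose series.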

The target of test [3] is Estrogen receptor beta (Homo sapiens) (UniProt Q92731). The experiment in a line: OT_ER_ERbERb_1440: Odyssey Thera (OT) 24-hour HEK293T Protein-Complementation Assay for Estrogen Receptor-beta/-beta Homodimer (AID 2283380).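 Also: scored as signal increase over DMSO baseline for both agonists and antagonists.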 The method, boiled down: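 HEK293T cells stably expressing ER beta LBD (aa 310-547) homodimer fragment-complementation reporter, dosed 24 h. Cells formaldehyde-fixed, Draq5-stained; gain in nuclear (agonist) or nuclear plus cytoplasmic (antagonist) fluorescence versus DMSO read by laser scanning cytometry.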

In test [4] the target is Bile acid receptor (Homo sapiens) (UniProt Q96RI1). Description: OT_FXR_FXRSRC1_0480: Odyssey Thera (OT) 8-hour HEK293T Protein-Complementation Assay for Farnesoid X receptor/SRC-1 Co-activator (AID 2283383). The essentials: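 Human kidney HEK293T cells carried FXR/SRC-1 fragment-complementation constructs. Compounds were added and incubated 8 h. Reporter reassembly upon receptor–co-activator interaction was then quantified by fluorescence, with curves fitted in the positive direction relative to DMSO.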

Test [5] shares this target. Description: OT_FXR_FXRSRC1_1440: Odyssey Thera (OT) 24-hour HEK293T Protein-Complementation Assay for Farnesoid X receptor/SRC-1 Co-activator (AID 2283384). The method, boiled down:
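Compounds are applied to human kidney HEK293T cells expressing bait and prey fused to reporter protein fragments; after 24 h, reconstituted reporter fluorescence is measured. Activity is fitted as signal gain over DMSO.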

The target of test [6] is Retinoic acid receptor RXR-alpha (Homo sapiens) (UniProt P19793). The experiment in a line: OT_NURR1_NURR1RXRa_0480: Odyssey Thera (OT) 8-hour HEK293T Protein Complementation Assay for Nurr1/retinoid X receptor (RXR) (AID 2283385). The essentials: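 8 h compound exposure, HEK293T; Nurr1/RXRα fragment complementation; fluorescence intensity; positive fitting direction vs DMSO baseline.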

In test [7] the target is Peroxisome proliferator-activated receptor gamma (Homo sapiens) (UniProt P37231). The experiment in a line: OT_PPARg_PPARgSRC1_0480: Odyssey Thera (OT) 8-hour Protein-Complementation Assay for Peroxisome Proliferator-activated Receptor Gamma / SRC-1 Co-activator (AID 2283387).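 Also: nuclear to cytoplasmic split Venus YFP fluorescence ratio reporting PPARg SRC-1 interaction.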 The essentials:
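Split-YFP (IFP1/IFP2) PPARg/SRC-1 reporter, HEK293T, 37 °C, 5% CO2; 8 h compound; formaldehyde fix + Draq5; high-content imaging, N/C ratio, ≥350 cells/image, positive direction vs DMSO.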

Test [8] has the same target. Description: OT_PPARg_PPARgSRC1_1440: Odyssey Thera (OT) 24-hour Protein-Complementation Assay for Peroxisome Proliferator-activated Receptor Gamma/ SRC-1 Co-activator (AID 2283388).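 Also: nuclear to cytoplasmic ratio of reconstituted Venus YFP fluorescence in fixed imaged cells.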 The essentials:
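Transient HEK293T, YFP fragments 1-158/159-239 (mutant IFP1/IFP2) fused to PPARg/SRC-1; 24 h dosing; fix 4% formaldehyde, Draq5; Opera imaging 488/635 nm; N/C ratio, gain vs DMSO.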

Test [9] deals with guinea pig Dopamine Transporter (DAT), gene 100714898. The experiment in a line: NVS_TR_gDAT: NovaScreen (NVS) Transporter Assay for guinea pig Dopamine Transporter (DAT) (AID 2283369).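 Also: active compounds lower bound radioligand signal relative to DMSO.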 The essentials: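 Test chemicals were incubated 2 h with guinea pig striatal membranes and a radioligand; bound label was separated by filtration and counted. Screening ran at 25 uM, followed by concentration-response testing to a 50 uM maximum.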

Test [10] addresses human Dopamine Transporter (DAT), SLC6A3 (gene 6531) (UniProt Q01959). The experiment in a line: NVS_TR_hDAT: NovaScreen (NVS) Transporter Assay for human Dopamine Transporter (DAT) (AID 2283374).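 Also: activity means loss of bound radioligand signal relative to DMSO.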 The essentials:
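Cell-free radioligand displacement binding at human DAT, 1 h after dosing, with filtration and scintillation counting. Primary screen in duplicate at 25 uM, actives then in concentration series. Loss of bound signal versus DMSO scored.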

Test [11] has as its target rat Serotonin Transporter (SERT), Slc6a4 (gene 25553) (UniProt P31652). Description: NVS_TR_rSERT: NovaScreen (NVS) Transporter Assay for rat Serotonin Transporter (SERT) (AID 2283375). The essentials:
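Steps: rat forebrain membranes dosed with chemical (25 uM duplicate primary; concentration series for actives); 1 h incubation; labelled ligand bound, filtered, counted by scintillation. Activity scored as signal loss vs DMSO.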

Test [12] has as its target human Norepinephrine Transporter (NET), SLC6A2 (gene 6530) (UniProt P23975). The experiment in a line: NVS_TR_hNET: NovaScreen (NVS) Transporter Assay for human Norepinephrine Transporter (NET) (AID 2283377).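 As to AC50: displacement of radioligand from human NET seen as loss of scintillation signal.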 The essentials:
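Cell-free radioligand binding using CHO-derived membrane protein expressing human NET, read by filter scintillation counting 1 h after dosing; loss of signal vs DMSO. Initial duplicate screen at 25 uM, actives retested in concentration series.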

In test [13] the target is Retinoic acid receptor RXR-alpha (Homo sapiens) (UniProt P19793). Description: OT_NURR1_NURR1RXRa_1440: Odyssey Thera (OT) 24-hour HEK293T Protein Complementation Assay for Nurr1/retinoid X receptor (RXR) (AID 2283386). The essentials:
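Interaction of Nurr1 with RXRα brings fused reporter fragments together in human HEK293T cells, restoring a functional reporter. Fluorescence intensity is measured 24 h after chemical treatment, and values are analysed in the positive direction against DMSO.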

In test [14] the target is Agonist Androgen Response Element (ARE), AR (gene 367) (UniProt P10275). The experiment in a line: OT_AR_ARELUC_AG_1440: Odyssey Thera (OT) 24-hour CHO-K1 Luciferase Assay for Agonist Androgen Response Element (ARE) (AID 2283379). The method, boiled down: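 CHO-K1 cells carrying an ARE-driven luciferase reporter were exposed to compounds for 24 h. Luminescence was then read after adding a D-luciferin/ATP mix, and activity was scored as a gain in signal over DMSO vehicle.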

Drawing on PubChem BioAssay (EPA / NIEHS), this text covers outcome and AC50 for 31 molecules.

Inconclusive results are not listed. Calls of active or inactive are those of the source. The calls were made as follows: active = hit-call score of the fitted dose curve at least 0.9, where 1 is the maximum; inconclusive = response in the unintended direction; inactive = score below 0.9.

Peroxisome proliferator-activated receptor gamma (Homo sapiens), sequence (P37231 whole entry, looked up): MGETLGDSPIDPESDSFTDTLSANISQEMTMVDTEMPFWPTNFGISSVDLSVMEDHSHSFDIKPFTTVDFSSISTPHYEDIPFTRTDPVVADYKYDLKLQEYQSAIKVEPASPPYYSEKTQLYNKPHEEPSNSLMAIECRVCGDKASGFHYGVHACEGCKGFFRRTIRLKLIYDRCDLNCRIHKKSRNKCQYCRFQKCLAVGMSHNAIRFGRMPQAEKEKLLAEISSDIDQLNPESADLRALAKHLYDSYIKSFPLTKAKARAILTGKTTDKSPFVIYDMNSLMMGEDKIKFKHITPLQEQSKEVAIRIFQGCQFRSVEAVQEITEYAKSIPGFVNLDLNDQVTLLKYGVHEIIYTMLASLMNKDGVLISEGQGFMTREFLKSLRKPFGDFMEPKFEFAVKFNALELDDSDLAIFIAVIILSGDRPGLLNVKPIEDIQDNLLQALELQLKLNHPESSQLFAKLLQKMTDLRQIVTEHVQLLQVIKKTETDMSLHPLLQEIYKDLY
Retinoic acid receptor RXR-alpha (Homo sapiens), sequence (P19793 whole entry, looked up, the tested form may be a part): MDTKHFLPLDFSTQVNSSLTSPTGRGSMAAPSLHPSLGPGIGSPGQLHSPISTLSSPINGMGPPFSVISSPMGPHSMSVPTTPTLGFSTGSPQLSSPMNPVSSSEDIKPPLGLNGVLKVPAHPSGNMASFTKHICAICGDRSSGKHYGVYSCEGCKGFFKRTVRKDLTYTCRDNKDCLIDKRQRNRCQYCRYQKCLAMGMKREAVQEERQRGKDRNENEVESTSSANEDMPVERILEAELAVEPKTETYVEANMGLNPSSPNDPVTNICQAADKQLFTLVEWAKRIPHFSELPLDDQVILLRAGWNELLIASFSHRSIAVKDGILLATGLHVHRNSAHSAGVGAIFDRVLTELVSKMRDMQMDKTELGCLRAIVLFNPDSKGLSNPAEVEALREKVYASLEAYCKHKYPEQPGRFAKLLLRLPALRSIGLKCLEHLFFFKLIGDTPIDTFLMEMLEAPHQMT
guinea pig Sigma Receptor, Non-selective Binding, SIGMAR1 (gene 100135589), sequence (Q60492 whole entry, looked up): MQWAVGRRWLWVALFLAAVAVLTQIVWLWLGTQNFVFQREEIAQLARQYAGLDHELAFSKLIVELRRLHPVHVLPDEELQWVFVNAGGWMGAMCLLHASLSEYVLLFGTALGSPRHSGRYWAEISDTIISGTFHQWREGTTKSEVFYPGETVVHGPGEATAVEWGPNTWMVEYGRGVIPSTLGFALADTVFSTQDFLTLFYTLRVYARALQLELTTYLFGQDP
Bile acid receptor (Homo sapiens), sequence (Q96RI1 whole entry, looked up, the tested form may be a part): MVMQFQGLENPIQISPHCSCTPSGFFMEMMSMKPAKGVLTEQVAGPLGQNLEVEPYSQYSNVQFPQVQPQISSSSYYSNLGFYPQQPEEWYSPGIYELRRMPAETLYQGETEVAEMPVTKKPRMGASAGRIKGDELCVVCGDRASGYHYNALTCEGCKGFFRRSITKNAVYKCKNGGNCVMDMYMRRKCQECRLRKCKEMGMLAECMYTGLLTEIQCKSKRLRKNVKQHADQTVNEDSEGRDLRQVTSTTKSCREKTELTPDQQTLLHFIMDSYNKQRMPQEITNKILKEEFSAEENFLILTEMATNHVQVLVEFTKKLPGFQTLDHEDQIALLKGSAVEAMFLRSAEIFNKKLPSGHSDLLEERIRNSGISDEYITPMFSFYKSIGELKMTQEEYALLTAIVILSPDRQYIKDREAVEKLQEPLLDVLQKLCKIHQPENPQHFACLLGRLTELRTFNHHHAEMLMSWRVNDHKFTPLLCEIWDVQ
human Norepinephrine Transporter (NET), SLC6A2 (gene 6530), sequence (P23975 whole entry, looked up): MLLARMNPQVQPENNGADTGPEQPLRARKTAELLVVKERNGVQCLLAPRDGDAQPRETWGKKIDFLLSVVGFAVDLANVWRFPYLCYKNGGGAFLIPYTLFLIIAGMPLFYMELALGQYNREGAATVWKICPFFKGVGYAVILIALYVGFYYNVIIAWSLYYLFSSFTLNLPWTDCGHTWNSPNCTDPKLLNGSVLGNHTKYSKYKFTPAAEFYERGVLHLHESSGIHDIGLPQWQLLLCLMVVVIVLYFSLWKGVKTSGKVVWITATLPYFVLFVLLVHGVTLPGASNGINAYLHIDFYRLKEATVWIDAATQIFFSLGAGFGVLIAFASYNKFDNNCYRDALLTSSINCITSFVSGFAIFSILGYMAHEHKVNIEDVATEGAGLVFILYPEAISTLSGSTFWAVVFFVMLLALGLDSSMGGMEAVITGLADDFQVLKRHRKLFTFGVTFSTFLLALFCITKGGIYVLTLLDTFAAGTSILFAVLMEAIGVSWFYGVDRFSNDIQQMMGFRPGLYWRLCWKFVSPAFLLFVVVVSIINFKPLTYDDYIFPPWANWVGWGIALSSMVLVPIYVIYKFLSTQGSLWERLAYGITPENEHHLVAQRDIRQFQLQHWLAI
Agonist Androgen Response Element (ARE), AR (gene 367), sequence (P10275 whole entry, looked up): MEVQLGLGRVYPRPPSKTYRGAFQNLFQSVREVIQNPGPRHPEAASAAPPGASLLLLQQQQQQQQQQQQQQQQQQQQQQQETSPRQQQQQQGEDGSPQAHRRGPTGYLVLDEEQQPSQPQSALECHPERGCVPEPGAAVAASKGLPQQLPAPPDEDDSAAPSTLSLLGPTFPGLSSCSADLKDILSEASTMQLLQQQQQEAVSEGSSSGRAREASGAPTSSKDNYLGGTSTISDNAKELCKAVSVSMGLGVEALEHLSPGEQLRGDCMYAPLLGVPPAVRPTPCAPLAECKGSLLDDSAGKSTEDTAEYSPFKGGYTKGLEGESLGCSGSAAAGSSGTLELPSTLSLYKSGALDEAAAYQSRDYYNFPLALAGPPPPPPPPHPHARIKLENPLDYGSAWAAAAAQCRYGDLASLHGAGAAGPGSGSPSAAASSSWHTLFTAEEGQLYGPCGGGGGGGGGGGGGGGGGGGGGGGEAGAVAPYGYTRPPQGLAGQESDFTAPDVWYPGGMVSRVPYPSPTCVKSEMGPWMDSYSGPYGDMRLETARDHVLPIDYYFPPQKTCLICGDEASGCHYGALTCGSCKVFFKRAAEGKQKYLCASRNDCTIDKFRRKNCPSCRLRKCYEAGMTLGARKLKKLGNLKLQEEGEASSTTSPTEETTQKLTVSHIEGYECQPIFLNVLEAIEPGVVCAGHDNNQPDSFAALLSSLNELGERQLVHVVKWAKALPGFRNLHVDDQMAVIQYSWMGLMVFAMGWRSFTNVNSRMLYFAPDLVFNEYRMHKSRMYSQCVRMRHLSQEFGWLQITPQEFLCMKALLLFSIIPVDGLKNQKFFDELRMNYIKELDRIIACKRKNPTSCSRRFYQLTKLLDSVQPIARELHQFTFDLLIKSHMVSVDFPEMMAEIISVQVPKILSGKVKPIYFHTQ
Estrogen receptor beta (Homo sapiens), sequence (Q92731 whole entry, looked up, the tested form may be a part): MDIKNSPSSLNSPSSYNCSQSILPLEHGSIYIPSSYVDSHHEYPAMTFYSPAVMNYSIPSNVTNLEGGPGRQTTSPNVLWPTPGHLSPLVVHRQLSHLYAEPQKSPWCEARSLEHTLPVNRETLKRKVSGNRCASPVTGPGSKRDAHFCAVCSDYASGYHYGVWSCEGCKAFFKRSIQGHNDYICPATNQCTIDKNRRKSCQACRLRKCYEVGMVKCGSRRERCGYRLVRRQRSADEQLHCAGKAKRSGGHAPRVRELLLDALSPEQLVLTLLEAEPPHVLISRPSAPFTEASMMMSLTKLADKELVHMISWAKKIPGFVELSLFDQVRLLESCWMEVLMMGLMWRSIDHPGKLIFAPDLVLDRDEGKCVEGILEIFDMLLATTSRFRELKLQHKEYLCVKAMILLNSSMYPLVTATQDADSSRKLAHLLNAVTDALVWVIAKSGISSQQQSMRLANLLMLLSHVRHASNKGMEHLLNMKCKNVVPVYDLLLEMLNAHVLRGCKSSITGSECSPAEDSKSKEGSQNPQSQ
rat Serotonin Transporter (SERT), Slc6a4 (gene 25553), sequence (P31652 whole entry, looked up): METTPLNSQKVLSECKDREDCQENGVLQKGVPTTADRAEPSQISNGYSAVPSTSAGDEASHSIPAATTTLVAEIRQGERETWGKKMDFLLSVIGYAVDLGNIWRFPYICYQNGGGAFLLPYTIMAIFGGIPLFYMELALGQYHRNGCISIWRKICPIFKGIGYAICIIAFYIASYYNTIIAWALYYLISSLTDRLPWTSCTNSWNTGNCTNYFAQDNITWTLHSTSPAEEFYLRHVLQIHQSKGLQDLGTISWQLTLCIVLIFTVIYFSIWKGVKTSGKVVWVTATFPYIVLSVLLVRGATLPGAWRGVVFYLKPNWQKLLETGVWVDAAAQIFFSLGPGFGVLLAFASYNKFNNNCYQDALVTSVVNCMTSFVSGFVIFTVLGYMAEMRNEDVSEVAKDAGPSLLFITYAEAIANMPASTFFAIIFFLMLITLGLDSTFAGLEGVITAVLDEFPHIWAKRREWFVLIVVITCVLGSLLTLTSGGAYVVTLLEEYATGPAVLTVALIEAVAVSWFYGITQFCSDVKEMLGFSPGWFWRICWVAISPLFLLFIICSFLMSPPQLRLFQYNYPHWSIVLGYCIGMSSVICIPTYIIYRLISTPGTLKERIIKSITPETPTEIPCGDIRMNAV
human Dopamine Transporter (DAT), SLC6A3 (gene 6531), sequence (Q01959 whole entry, looked up): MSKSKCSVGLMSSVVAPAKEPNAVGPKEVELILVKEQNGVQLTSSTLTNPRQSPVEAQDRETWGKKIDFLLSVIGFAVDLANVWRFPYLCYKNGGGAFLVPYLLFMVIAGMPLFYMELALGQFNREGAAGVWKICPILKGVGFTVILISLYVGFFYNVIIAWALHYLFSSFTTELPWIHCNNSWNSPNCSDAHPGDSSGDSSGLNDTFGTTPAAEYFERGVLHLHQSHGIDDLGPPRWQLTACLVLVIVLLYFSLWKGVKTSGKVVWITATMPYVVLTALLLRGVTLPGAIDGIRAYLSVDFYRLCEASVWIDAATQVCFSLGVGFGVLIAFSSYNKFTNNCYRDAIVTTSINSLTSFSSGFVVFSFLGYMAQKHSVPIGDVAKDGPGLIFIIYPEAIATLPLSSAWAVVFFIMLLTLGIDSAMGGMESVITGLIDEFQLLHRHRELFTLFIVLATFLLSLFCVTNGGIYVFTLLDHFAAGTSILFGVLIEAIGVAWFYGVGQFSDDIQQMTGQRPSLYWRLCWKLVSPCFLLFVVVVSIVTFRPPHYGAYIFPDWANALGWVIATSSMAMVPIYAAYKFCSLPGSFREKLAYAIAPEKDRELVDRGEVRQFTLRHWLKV

As to `c1ccc2[nH]cnc2c1`, the molecule was classed as inactive in test [1].
Turning to `Nc1ccccc1[N+](=O)[O-]`, the result in [2], in [3], in [4], in [5], in [6] and in [7] was inactive. In addition, in test [8], the outcome was inactive.
A word on the AC50: it is the concentration at which the activity in the assay is half-maximal. On to `COc1ccc(CCN2CCC(Nc3nc4ccccc4n3Cc3ccc(F)cc3)CC2)cc1`, for which the AC50 in test [1] is 1.24 µM (active); in test [9] it was 4.41 µM (active); in test [10], 3.89 µM (active); in test [11], 2.26 µM (active); in test [12] it was 2.52 µM (active).
Consider `CCOC(=O)c1ccc(N)cc1`, for which the half-maximal activity concentration (AC50) in test [2] was 41.6 µM (active); in [5], 20.2 µM (active); in [13] it was 31.8 µM (active). Moreover, the result in test [3], in test [4], in test [6], in test [7] and in test [8] was inactive.
With `CC(C=O)Cc1ccc(C(C)(C)C)cc1` (centres undefined), the AC50 in test [1] was 2.97 µM (active). Also, the call in test [3], in [5], in test [6], in [13], in [7] and in test [8] was inactive.
Take `C=C1C[C@]23C[C@@]1(O)CC[C@H]2[C@@]12C=C[C@H](O)[C@@](C)(C(=O)O1)[C@H]2[C@@H]3C(=O)O`: the molecule was classed as inactive in [2], in test [4], in test [7] and in test [8].
On to `C[C@@H]1CCN(C(=O)[C@H](CCCN=C(N)N)NS(=O)(=O)c2cccc3c2NC[C@H](C)C3)[C@@H](C(=O)O)C1`, for which, in [12], the result was inactive.
`O=C(CC(=O)c1ccccc1)c1ccccc1`: the AC50 was 85.9 µM (active) in test [3] and 81.5 µM (active) in test [13]. The molecule was classed as inactive in test [4], in test [5], in test [6], in test [7] and in [8].
Turning to `CCCCCCCCCCCCCC(=O)OCC(O)CO` (centres undefined), the call in [14], in test [3] and in test [6] was inactive. Also, the AC50 in test [4] is 79.8 µM (active); in test [5] it was 82.9 µM (active).
For `CCCC(O)C(O)CO` (centres undefined), in [12], the call was inactive.
Turning to `c1ccc(Oc2ccccc2)cc1`, the molecule was called inactive in [3], in test [4] and in test [6].
With `CCOC(=O)[C@@H](C)Oc1ccc(Oc2nc3ccc(Cl)cc3o2)cc1`, the call in test [14], in [3], in [6], in [13], in test [7] and in test [8] was inactive. Moreover, the AC50 was 24 µM (active) in test [4] and 50 µM (active) in test [5].
Turning to `OCc1cccc(Oc2ccccc2)c1`, the outcome in test [14], in test [4], in test [5], in test [6], in [7] and in test [8] was inactive. The half-maximal activity concentration (AC50) in [3] was 59.1 µM (active).
Turning to `CCCCCC(C=O)=Cc1ccccc1`, the molecule was called inactive in test [3], in test [4], in test [5], in test [6], in test [7] and in test [8].
For `CCCCOC(=O)CCCCCCCC(=O)OCCCC`, the call in test [3], in test [4], in test [6], in test [7] and in test [8] was inactive.
Take `BrCc1cccc(Oc2ccccc2)c1`: the molecule was classed as inactive in test [14], in test [6] and in [8]. Besides, the concentration at half-maximal activity (AC50) in [3] is 56.3 µM (active).
Take `NC(=S)NNC(N)=S`: the outcome in test [12] was inactive.
Turning to `Nc1ccc(N)c2c1C(=O)c1ccccc1C2=O`, in [14], the half-maximal activity concentration (AC50) was 1.71 µM (active). Also, the molecule was called inactive in test [3], in [5] and in test [8].
For `Nc1ccc(Cl)c([N+](=O)[O-])c1`, in [12], the molecule was called inactive.
For the molecule `COc1ccc(OC)c(N=Nc2c(O)ccc3ccccc23)c1`, in test [12], the AC50 is 17.4 µM (active).
For the molecule `CCCCCCCCCC(=O)OC`, the outcome in test [3], in test [4], in [5], in [13], in [7] and in [8] was inactive.
On to `CCCCCCCCSCCO`, for which the molecule was called inactive in test [14], in [5], in [6], in test [13], in test [7] and in test [8]. Further, in test [4], the concentration at half-maximal activity (AC50) was 74.1 µM (active).
Regarding `CCC1(C)NC(=O)NC1=O` (centres undefined), the call in test [3], in test [4], in test [7] and in test [8] was inactive.
On to `COc1cccc(OC)c1O`, for which, in test [12], the outcome was inactive.
Consider `CC1CCC(C(C)C)C(O)C1` (centres undefined), for which the result in [14], in test [3], in [4], in test [5], in [7] and in [8] was inactive.
With `CC=Cc1ccc(OC)c(OC)c1`, the outcome in test [12] was inactive.
With `C=C(C)C(=O)OCCOC1CC2CC1C1C=CCC21` (centres undefined), the molecule was classed as inactive in [3], in test [5], in test [6], in test [7] and in test [8]. Moreover, the concentration at half-maximal activity (AC50) in test [4] is 72.3 µM (active).
For the molecule `CCCCCCCCCCCCCCCC(=O)OC/C=C(C)/C=C/C=C(C)/C=C/C1=C(C)CCCC1(C)C`, in [12], the outcome was inactive.
Take `Cc1cc(S(=O)(=O)O)ccc1N=Nc1c(O)ccc2ccccc12`: the molecule was classed as inactive in test [3], in test [5], in test [7] and in [8].
Regarding `COc1cc(Cl)c(OC)cc1N`, in test [12], the AC50 was 25 µM (active).
Regarding `CC(=O)O[C@@H]1CC2CCC1(C)C2(C)C` (some centres undefined), the result in test [3], in test [4], in [6], in test [13], in test [7] and in test [8] was inactive.
